Source: PubChem BioAssay (NCI)
Several values for one entry are separate records, joined by “and”; a condition that tells them apart may be missing. Equal values may be shown once. The panel holds about 79,000 compounds, 15% with a hit somewhere; the sample as a whole holds those more often. A structure can be active in one record and inactive in another. Activity calls are given as the source filed them. No stated cut-off is given here; in the data, active means growth inhibition above about 70%; inactive means the rest.

What was measured:
[1] = NCI Yeast Anticancer Drug Screen. Data for the rad50 strain (AID 155);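 further: 0% = growth of vehicle-only cultures of the same strain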; settings: S. cerevisiae rad50 strain growth inhibition, stronger effect = higher value
Procedure, shortened: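 Genetically altered yeast (DNA repair pathway); compound treatment; growth inhibition vs vehicle ctrl.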

[2] = NCI Yeast Anticancer Drug Screen. Data for the mec2-1 strain (AID 157); settings: S. cerevisiae mec2-1 strain, stronger effect = higher value
Procedure, shortened: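 Compounds were applied to mec2-1 yeast cells. Their growth was then compared with that of vehicle-treated cultures to give growth inhibition.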

[3] = NCI Yeast Anticancer Drug Screen. Data for the sgs1 mgt1 strain (AID 161);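 further: 0% = growth of cultures given vehicle only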; settings: S. cerevisiae sgs1 mgt1 strain, stronger effect = higher value
Procedure, shortened: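 This yeast growth screen uses a strain with defined DNA-repair lesions; compound-treated growth is compared with vehicle-treated growth.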

[4] = NCI Yeast Anticancer Drug Screen. Data for the cln2 rad14 strain (AID 165);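 further: 0% = growth equal to vehicle treated cultures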; settings: S. cerevisiae cln2 rad14 strain, stronger effect = higher value
Procedure, shortened: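 Strain: cln2 rad14 yeast, altered in cell cycle control and DNA damage repair. Read-out: growth inhibition vs vehicle.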

[5] = NCI Yeast Anticancer Drug Screen. Data for the bub3 strain (AID 167); settings: S. cerevisiae bub3 mutant strain, stronger effect = higher value
Procedure, shortened: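 Yeast carrying a defined mutation is treated with each compound, and growth is compared with that of vehicle-exposed cells to give inhibition.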

[6] = NCI Yeast Anticancer Drug Screen. Data for the mlh1 rad18 strain (AID 175); settings: S. cerevisiae mlh1 rad18 strain growth inhibition, stronger effect = higher value
Procedure, shortened: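 A repair-deficient yeast strain is exposed to test compound, and growth is scored relative to vehicle-treated controls.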

[7] = NCI Yeast Anticancer Drug Screen. Data for the wt2 strain (AID 169);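 further: 0% = growth of vehicle-treated yeast cultures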; settings: S. cerevisiae wt2 strain growth inhibition, stronger effect = higher value
Procedure, shortened: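 Growth of compound-treated yeast is measured and expressed as inhibition relative to vehicle-only controls.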

[8] = at 5.0 µM (retest, dose inferred, filed as 0.5)
[9] = at 50.0 µM (retest, dose inferred, filed as 5.0)

CC1CC=CCC1C(=O)O (stereo not given)
growth inhibition [1, 8]: 8% (inactive) | growth inhibition [1, 9]: -1% (inactive) | growth inhibition ([1]; at 50.0 µM): 36% (inactive) and 9.75% (inactive) | growth inhibition [2, 8]: 2% (inactive) | growth inhibition [2, 9]: -2% (inactive) | growth inhibition ([2]; at 50.0 µM): -17.2% (inactive) and 28.9% (inactive) | growth inhibition [3, 8]: 2% (inactive) | growth inhibition [3, 9]: -3% (inactive) | growth inhibition ([3]; at 50.0 µM): -10.5% (inactive) and -4.9% (inactive) | growth inhibition [4, 8]: 13% (inactive) | growth inhibition [4, 9]: 3% (inactive) | growth inhibition ([4]; at 50.0 µM): -8.4% (inactive) and -41.3% (inactive) | growth inhibition [5, 8]: 6% (inactive) | growth inhibition [5, 9]: 2% (inactive) | growth inhibition ([5]; at 50.0 µM): 33.3% (inactive) and -3.9% (inactive) | growth inhibition [6, 8]: 4% (inactive) | growth inhibition [6, 9]: -5% (inactive) | growth inhibition ([6]; at 50.0 µM): 9.65% (inactive) and 10.2% (inactive)

O=S(=O)(O)c1ccc2cc(N=Nc3c(O)ccc4ccccc34)ccc2c1
growth inhibition [1, 8]: 9% (inactive) | growth inhibition [1, 9]: 15% (inactive) | growth inhibition ([1]; at 50.0 µM): 19.9% (inactive) | growth inhibition [2, 8]: 2% (inactive) | growth inhibition [2, 9]: 12% (inactive) | growth inhibition ([2]; at 50.0 µM): 5.45% (inactive) | growth inhibition [3, 8]: 7% (inactive) | growth inhibition [3, 9]: 72% (active) | growth inhibition ([3]; at 50.0 µM): 75.3% (active) | growth inhibition [4, 8]: -7% (inactive) | growth inhibition [4, 9]: 0% (inactive) | growth inhibition ([4]; at 50.0 µM): 33.4% (inactive) | growth inhibition [5, 8]: -2% (inactive) | growth inhibition [5, 9]: -21% (inactive) | growth inhibition ([5]; at 50.0 µM): 3.5% (inactive) | growth inhibition [6, 8]: 2% (inactive) | growth inhibition [6, 9]: 10% (inactive) | growth inhibition ([6]; at 50.0 µM): 34.9% (inactive)

CCSSC(=Nc1ccccc1)OCC(C)C
growth inhibition [1, 8]: 17% (inactive) | growth inhibition [1, 9]: 91% (active) | growth inhibition ([1]; at 50.0 µM): 62% (inactive) | growth inhibition [2, 8]: 18% (inactive) | growth inhibition [2, 9]: 70% (active) | growth inhibition ([2]; at 50.0 µM): 80.4% (active) | growth inhibition [3, 8]: 47% (inactive) | growth inhibition [3, 9]: 97% (active) | growth inhibition ([3]; at 50.0 µM): 71.8% (active) | growth inhibition [4, 8]: 50% (inactive) | growth inhibition [4, 9]: 92% (active) | growth inhibition ([4]; at 50.0 µM): 30.8% (inactive) | growth inhibition [5, 8]: 52% (inactive) | growth inhibition [5, 9]: 97% (active) | growth inhibition ([5]; at 50.0 µM): 84.4% (active) | growth inhibition [6, 8]: 23% (inactive) | growth inhibition [6, 9]: 82% (active) | growth inhibition ([6]; at 50.0 µM): 80% (active)

O=C1C=CC(=O)N1c1ccc(N=Nc2ccccc2)cc1
growth inhibition [1, 8]: 97% (active) | growth inhibition [1, 9]: 99% (active) | growth inhibition ([1]; at 50.0 µM): 86.2% (active) and 7.45% (inactive) | growth inhibition [2, 8]: 99% (active) | growth inhibition [2, 9]: 99% (active) | growth inhibition ([2]; at 50.0 µM): 86.2% (active) and -13.1% (inactive) | growth inhibition [3, 8]: 99% (active) | growth inhibition [3, 9]: 91% (active) | growth inhibition ([3]; at 50.0 µM): 89.7% (active) and 21.8% (inactive) | growth inhibition [5, 8]: 99% (active) | growth inhibition [5, 9]: 91% (active) | growth inhibition ([5]; at 50.0 µM): 87% (active) and 5.75% (inactive)

C=C1C(=O)C23OC2C1CCC(=O)C1(C)CC[C@H](OC(C)=O)C(C)(C)[C@H]1CC3=O (stereo not given in full)
growth inhibition [1, 8]: 96% (active) | growth inhibition [1, 9]: -2% (inactive) | growth inhibition ([1]; at 50.0 µM): 99.2% (active) | growth inhibition [2, 8]: 98% (active) | growth inhibition [2, 9]: 1% (inactive) | growth inhibition ([2]; at 50.0 µM): 99.5% (active) | growth inhibition [3, 8]: 98% (active) | growth inhibition [3, 9]: 0% (inactive) | growth inhibition ([3]; at 50.0 µM): 99.5% (active) | growth inhibition [4, 8]: 95% (active) | growth inhibition [4, 9]: -1% (inactive) | growth inhibition ([4]; at 50.0 µM): 99% (active) | growth inhibition [5, 8]: 98% (active) | growth inhibition [5, 9]: -1% (inactive) | growth inhibition ([5]; at 50.0 µM): 99% (active) | growth inhibition [6, 8]: 98% (active) | growth inhibition [6, 9]: -1% (inactive) | growth inhibition ([6]; at 50.0 µM): 99.2% (active)

O=c1[nH]c2cc([N+](=O)[O-])ccc2nc1/C=C(\O)c1ccc([N+](=O)[O-])cc1
growth inhibition [1, 8]: 21% (inactive) | growth inhibition [1, 9]: 86% (active) | growth inhibition ([1]; at 50.0 µM): 54.2% (inactive) and -3.6% (inactive) | growth inhibition [2, 8]: -4% (inactive) | growth inhibition [2, 9]: 59% (inactive) | growth inhibition ([2]; at 50.0 µM): 16.1% (inactive) and -6.35% (inactive) | growth inhibition [3, 8]: 13% (inactive) | growth inhibition [3, 9]: 85% (active) | growth inhibition ([3]; at 50.0 µM): 82.1% (active) and -3.95% (inactive) | growth inhibition [4, 8]: 4% (inactive) | growth inhibition [4, 9]: 38% (inactive) | growth inhibition ([4]; at 50.0 µM): 34% (inactive) and -15.9% (inactive) | growth inhibition [5, 8]: 11% (inactive) | growth inhibition [5, 9]: 86% (active) | growth inhibition ([5]; at 50.0 µM): 4.75% (inactive) and 5.75% (inactive) | growth inhibition [6, 8]: 6% (inactive) | growth inhibition [6, 9]: 77% (active) | growth inhibition ([6]; at 50.0 µM): 68.4% (inactive) and -1.4% (inactive)

CCO/C=C1\SC(=S)N(c2cccc(O)c2)C1=O
growth inhibition [1, 8]: 57% (inactive) | growth inhibition [1, 9]: 100% (active) | growth inhibition ([1]; at 50.0 µM): 28.4% (inactive) | growth inhibition [2, 8]: 74% (active) | growth inhibition [2, 9]: 100% (active) | growth inhibition ([2]; at 50.0 µM): 15.3% (inactive) | growth inhibition [3, 8]: 13% (inactive) | growth inhibition [3, 9]: 90% (active) | growth inhibition ([3]; at 50.0 µM): 40.4% (inactive) | growth inhibition [5, 8]: 6% (inactive) | growth inhibition [5, 9]: 91% (active) | growth inhibition ([5]; at 50.0 µM): 40.2% (inactive) | growth inhibition ([7]; at 1.2 µM): -13% (inactive) | growth inhibition ([7]; at 3.7 µM): -13% (inactive) | growth inhibition ([7]; at 11.0 µM): -13% (inactive) | growth inhibition ([7]; at 33.0 µM): 22% (inactive) | growth inhibition ([7]; at 100.0 µM): 96% (active) | growth inhibition [6, 8]: 54% (inactive) | growth inhibition [6, 9]: 100% (active) | growth inhibition ([6]; at 50.0 µM): 70.3% (active)

CCCCCCCCCCCCCCCCOP(=O)(O)OCC(NC(C)=O)C(=O)O (stereo not given)
growth inhibition [1, 8]: -2% (inactive) | growth inhibition [1, 9]: 100% (active) | growth inhibition ([1]; at 50.0 µM): 99.2% (active) | growth inhibition [2, 8]: 17% (inactive) | growth inhibition [2, 9]: 100% (active) | growth inhibition ([2]; at 50.0 µM): 99.5% (active) | growth inhibition [3, 8]: 4% (inactive) | growth inhibition [3, 9]: 95% (active) | growth inhibition ([3]; at 50.0 µM): 99.3% (active) | growth inhibition [4, 8]: 37% (inactive) | growth inhibition [4, 9]: 99% (active) | growth inhibition ([4]; at 50.0 µM): 99.3% (active) | growth inhibition [5, 8]: 1% (inactive) | growth inhibition [5, 9]: 97% (active) | growth inhibition ([5]; at 50.0 µM): 99.5% (active) | growth inhibition [6, 8]: -1% (inactive) | growth inhibition [6, 9]: 99% (active) | growth inhibition ([6]; at 50.0 µM): 99.4% (active)
